The panel holds about 79,000 compounds, 15% with a hit somewhere; the sample as a whole holds those more often. Unmarked numbers belong to inactive results. The source made the active and inactive calls. Cut-off read from the data, not from the text of the source: active = growth inhibition above about 70%; inactive = the rest.
How the values were obtained:
[1] = NCI Yeast Anticancer Drug Screen. Data for the rad50 strain (AID 155);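 note: 0% = growth of vehicle-only cultures of the same strain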; conditions: S. cerevisiae rad50 strain growth inhibition, active compounds read high
Outline: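 A DNA repair-deficient yeast mutant serves as the test organism; compound-induced growth inhibition is calculated against vehicle-treated cells.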

[2] = NCI Yeast Anticancer Drug Screen. Data for the mec2-1 strain (AID 157); conditions: S. cerevisiae mec2-1 strain, active compounds read high
Outline: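 Vehicle-treated cultures served as reference for growth inhibition of compound-exposed mec2-1 yeast.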

[3] = NCI Yeast Anticancer Drug Screen. Data for the sgs1 mgt1 strain (AID 161);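 note: 0% = growth of cultures given vehicle only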; conditions: S. cerevisiae sgs1 mgt1 strain, active compounds read high
Outline: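 Mutant yeast exposed to compound; growth scored against vehicle-only wells.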

[4] = NCI Yeast Anticancer Drug Screen. Data for the cln2 rad14 strain (AID 165);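 note: 0% = growth equal to vehicle treated cultures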; conditions: S. cerevisiae cln2 rad14 strain, active compounds read high
Outline: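 Each compound was tested on cln2 rad14 yeast. Inhibition of growth was calculated against vehicle-exposed controls.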

[5] = NCI Yeast Anticancer Drug Screen. Data for the bub3 strain (AID 167); conditions: S. cerevisiae bub3 mutant strain, active compounds read high
Outline: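 Inhibition values come from growth of compound-treated mutant yeast normalised to vehicle-treated controls.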

[6] = NCI Yeast Anticancer Drug Screen. Data for the mlh1 rad18 strain (AID 175); conditions: S. cerevisiae mlh1 rad18 strain growth inhibition, active compounds read high
Outline: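 Vehicle-treated cultures served as the reference for growth inhibition in a yeast strain carrying DNA damage repair alterations exposed to each compound.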

[7] = at 5.0 µM (retest, dose inferred, filed as 0.5)
[8] = at 50.0 µM (retest, dose inferred, filed as 5.0)

Structure (SMILES)	growth inhibition [1, 7] [%]	growth inhibition [1, 8]	growth inhibition ([1]; at 50.0 µM)	growth inhibition [2, 7] [%]	growth inhibition [2, 8]	growth inhibition ([2]; at 50.0 µM)	growth inhibition [3, 7]	growth inhibition [3, 8]	growth inhibition ([3]; at 50.0 µM)	growth inhibition [4, 7] [%]	growth inhibition [4, 8]	growth inhibition ([4]; at 50.0 µM)	growth inhibition [5, 7] [%]	growth inhibition [5, 8]	growth inhibition ([5]; at 50.0 µM)	growth inhibition [6, 7] [%]	growth inhibition [6, 8]	growth inhibition ([6]; at 50.0 µM)
O=C(NCc1ccccc1)N1CCN(c2ccccc2)C1=O	-3	3%	47%	-3	-5%	2.65%	-3%	-1%	-2.15%	-4	13%	36.5%	4	12%	6.95%	-4	-4%	11.7%
Cc1cc(C(=O)O)c(C)c2c1sc1ccccc12	6	87% (active)	76.8% (active)	3	79% (active)	27.2%	12%	82% (active)	62.8%	-64	81% (active)	42%	-11	-14%	51.1%	0	81% (active)	81.2% (active)
CCCCCC(C)[P+](c1ccccc1)(c1ccccc1)c1ccccc1 (centres undefined)	54	98% (active)	90.8% (active)	48	99% (active)	90.9% (active)	71% (active)	99% (active)	90% (active)	61	98% (active)	90.1% (active)	69	99% (active)	91% (active)	45	98% (active)	88.5% (active)
OCCN1CCN(CCCN2c3cc(Cl)ccc3Sc3ccsc32)CC1	-8	98% (active)	98.5% (active)	0	98% (active)	98.4% (active)	-7%	95% (active)	98.7% (active)	-7	97% (active)	94.4% (active)	-2	97% (active)	97.6% (active)	-7	97% (active)	98.1% (active)
COc1ccc(/C=C\Cc2cc3c(cc2OCCO)OCO3)cc1	3	92% (active)	96.7% (active)	7	95% (active)	96.7% (active)	7%	97% (active)	97.8% (active)	1	82% (active)	69.6%	-1	96% (active)	85.6% (active)	-2	97% (active)	97.2% (active)
C[C@]12CC[C@H]3[C@@H](CCC4=CC(=O)CC[C@@]43C)[C@@H]1CC[C@@H]2O[Si](O[C@H]1CC[C@H]2[C@@H]3CCC4=CC(=O)CC[C@]4(C)[C@H]3CC[C@]12C)(O[C@H]1CC[C@H]2[C@@H]3CCC4=CC(=O)CC[C@]4(C)[C@H]3CC[C@]12C)c1ccccc1	5	59%	75.9% (active)	1	62%	89.9% (active)	-1%	93% (active)	97.5% (active)	-6	33%	58.6%	4	77% (active)	81.5% (active)	1	84% (active)	94.8% (active)
Nc1nc(Cl)cc(Nc2ccc(Cl)c(Cl)c2)n1	-1	91% (active)	72.8% (active)	-2	73% (active)	70.3% (active)	-4%	77% (active)	95.8% (active)	16	58%	51.7%	3	92% (active)	93.2% (active)	-3	79% (active)	89.8% (active)
O=C1CN(CCN2CCOCC2)CC(=O)N2Cc3ccccc3CN12	12	38%	61.6%	7	55%	24.1%	27%	41%	66.5%	3	46%	62.6%	6	35%	68.5%	29	64%	44.2%
